Measurements reported in the supplement of paper PMC10037445.
± gives the standard deviation of the averaged measurements. Whole data set: some 2,900 compounds, median “NF-kB SEAP reporter activity, fold change vs agonist alone” near 0.99, cut for the highest 2% near 2.6. For the sample, the highest values were picked, then their nearest neighbours and some compounds at random.

Columns and labels:
RAW-Dual [1] = test: NF-kB SEAP reporter activity, fold change vs agonist alone; cytotoxicity flag (confluency mask): not cytotoxic; higher = enhanced NF-kB activity
Outline: (§1)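 RAW-Dual macrophages were seeded in DMEM at 50,000 cells/well in 384-well plates, given 50 nL of library stock by pin tool, and given a PRR agonist 1 h later. Plates were held at 37 °C, 5% CO2 for 20 hours, after which supernatant was read for IRF by QuantiLuc luminescence and for NF-κB by QuantiBlue absorbance at 620 nm. Reporter activity is expressed as fold change over wells that received agonist alone. A well was called cytotoxic when IncuCyte confluency fell below 70% of agonist controls in both mask sets.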

RAW-Dual [2] = test: NF-kB SEAP reporter activity, fold change vs agonist alone; higher = enhanced NF-kB activity; conditions: library stock concentration (final ~1000-fold dilution): 10 mM
Outline: as §1

RAW-Dual [3] = test: NF-kB SEAP reporter activity, fold change vs agonist alone; cytotoxicity flag (confluency mask): cytotoxic (confluency <70% of control); higher = enhanced NF-kB activity
Outline: as §1

[4] = agonist: ODN 1826 (TLR9) 0.5 ug/mL
[5] = agonist: Pam2CSK4 (TLR2/6) 0.1 ug/mL
[6] = agonist: Pam3CSK4 (TLR2/1) 0.1 ug/mL
[7] = cytotoxicity flag (confluency mask): not cytotoxic, agonist: Imiquimod (TLR7) […]
[8] = cytotoxicity flag (confluency mask): not cytotoxic, agonist: MPLA (TLR4) […]
[9] = cytotoxicity flag (confluency mask): cytotoxic (confluency <70% of control), agonist: Imiquimod (TLR7) […]
[10] = cytotoxicity flag (confluency mask): cytotoxic (confluency <70% of control), agonist: MPLA (TLR4) […]

Q: Which results are given for `COc1cc(C(N)=O)nc(-c2cccc(C#C[C@]3(O)CCN(C)C3=O)c2)c1` (library stock concentration (final ~1000-fold dilution): 10 mM)?
A: NF-kB SEAP reporter activity (RAW-Dual [1]; agonist: LPS (TLR4) 0.1 ug/mL): 1.39; NF-kB SEAP reporter activity (RAW-Dual [1]; [4]): 0.529; NF-kB SEAP reporter activity (RAW-Dual [1]; [5]): 0.699; NF-kB SEAP reporter activity (RAW-Dual [1]; [6]): 0.966

Q: How did the “NF-kB SEAP reporter activity” value (RAW-Dual [2]; [7]) turn out when `COc1cc(C(N)=O)nc(-c2cccc(C#C[C@]3(O)CCN(C)C3=O)c2)c1` was run?
A: 0.839

Q: And the “NF-kB SEAP reporter activity” value (RAW-Dual [2]; [8])?
A: 0.915

Q: For `Cc1noc(C)c1-c1ccc(-c2cc(C(N)=O)c(NC(N)=O)s2)c(OC2CCNC2)c1` (stereo unspecified), which “NF-kB SEAP reporter activity” value (RAW-Dual [2]; [7]) is on record?
A: 0.654 ± 0.054

Q: What about the “NF-kB SEAP reporter activity” value (RAW-Dual [2]; [8]) of the same compound?
A: 0.683 ± 0.15

Q: How did the “NF-kB SEAP reporter activity” value (RAW-Dual [1]; agonist: LPS (TLR4) 0.1 ug/mL) turn out when `Cc1noc(C)c1-c1ccc(-c2cc(C(N)=O)c(NC(N)=O)s2)c(OC2CCNC2)c1` (stereo unspecified) (library stock concentration (final ~1000-fold dilution): 10 mM) was run?
A: 0.567 ± 0.07

Q: What about the “NF-kB SEAP reporter activity” value (RAW-Dual [1]; [4]) of the same compound?
A: 0.449 ± 0.019

Q: What about the “NF-kB SEAP reporter activity” value (RAW-Dual [1]; [5]) of the same compound?
A: 0.275 ± 0.0078

Q: And the “NF-kB SEAP reporter activity” value (RAW-Dual [1]; [6])?
A: 0.392 ± 0.058

Q: Which “NF-kB SEAP reporter activity” value (RAW-Dual [1]; agonist: LPS (TLR4) 0.1 ug/mL) does the source give for `CCN(C(=O)c1c(O)n(C)c2cccc(Cl)c2c1=O)c1ccccc1` (library stock concentration (final ~1000-fold dilution): 10 mM) here?
A: 1.08

Q: What about the “NF-kB SEAP reporter activity” value (RAW-Dual [1]; [4]) of the same compound?
A: 1.06

Q: What about the “NF-kB SEAP reporter activity” value (RAW-Dual [1]; [5]) of the same compound?
A: 1.01

Q: And the “NF-kB SEAP reporter activity” value (RAW-Dual [1]; [6])?
A: 1

Q: What does the source list for `CCN(C(=O)c1c(O)n(C)c2cccc(Cl)c2c1=O)c1ccccc1`?
A: NF-kB SEAP reporter activity (RAW-Dual [2]; [7]): 0.913; NF-kB SEAP reporter activity (RAW-Dual [2]; [8]): 0.993

Q: For `C=C(Cc1ccccc1Cl)C(=O)OCC` (library stock concentration (final ~1000-fold dilution): 10 mM), which “NF-kB SEAP reporter activity” value (RAW-Dual [3]; agonist: LPS (TLR4) 0.1 ug/mL) is on record?
A: 0.636

Q: What about the “NF-kB SEAP reporter activity” value (RAW-Dual [3]; [4]) of the same compound?
A: 0.588

Q: And the “NF-kB SEAP reporter activity” value (RAW-Dual [3]; [5])?
A: 0.682

Q: And the “NF-kB SEAP reporter activity” value (RAW-Dual [3]; [6])?
A: 0.806

Q: What does the source list for `C=C(Cc1ccccc1Cl)C(=O)OCC`?
A: NF-kB SEAP reporter activity (RAW-Dual [2]; [9]): 0.73; NF-kB SEAP reporter activity (RAW-Dual [2]; [10]): 0.891

Q: What does the source list for `COCCNCc1ccc(-c2cc3nccc(Oc4ccc(NC(=O)C5(C(=O)Nc6ccc(F)cc6)CC5)cc4F)c3s2)nc1` (library stock concentration (final ~1000-fold dilution): 10 mM)?
A: NF-kB SEAP reporter activity (RAW-Dual [1]; agonist: LPS (TLR4) 0.1 ug/mL): 0.36; NF-kB SEAP reporter activity (RAW-Dual [1]; [4]): 0.205; NF-kB SEAP reporter activity (RAW-Dual [1]; [5]): 0.0909; NF-kB SEAP reporter activity (RAW-Dual [1]; [6]): 0.149

Q: For `COCCNCc1ccc(-c2cc3nccc(Oc4ccc(NC(=O)C5(C(=O)Nc6ccc(F)cc6)CC5)cc4F)c3s2)nc1`, which “NF-kB SEAP reporter activity” value (RAW-Dual [2]; [7]) is on record?
A: 0.327

Q: What about the “NF-kB SEAP reporter activity” value (RAW-Dual [2]; [8]) of the same compound?
A: 0.388

Q: Which “NF-kB SEAP reporter activity” value (RAW-Dual [2]; [7]) does the source give for `COc1cc2nccc(Oc3ccc(NC(=O)C4(C(=O)Nc5ccc(F)cc5)CC4)cc3)c2cc1OC.O=C(O)CC(O)C(=O)O` here?
A: 0.796

Q: What about the “NF-kB SEAP reporter activity” value (RAW-Dual [2]; [8]) of the same compound?
A: 0.939

Q: For `Cn1cc(-c2cc(Oc3cc(F)c(NC(=O)C4(C(=O)Nc5ccccc5)CC4)cc3F)ccn2)cn1`, which “NF-kB SEAP reporter activity” value (RAW-Dual [2]; [7]) is on record?
A: 0.974

Q: What about the “NF-kB SEAP reporter activity” value (RAW-Dual [2]; [8]) of the same compound?
A: 1.71

Q: What does the source list for `Cn1cc(-c2cc(Oc3cc(F)c(NC(=O)C4(C(=O)Nc5ccccc5)CC4)cc3F)ccn2)cn1` (library stock concentration (final ~1000-fold dilution): 10 mM)?
A: NF-kB SEAP reporter activity (RAW-Dual [1]; agonist: LPS (TLR4) 0.1 ug/mL): 3.09; NF-kB SEAP reporter activity (RAW-Dual [1]; [4]): 0.863; NF-kB SEAP reporter activity (RAW-Dual [1]; [5]): 0.629; NF-kB SEAP reporter activity (RAW-Dual [1]; [6]): 0.98

Q: What does the source list for `COc1cc2nccc(Oc3ccc(NC(=O)C4(C(=O)Nc5ccc(F)cc5)CC4)cc3)c2cc1OC.O=C(O)CC(O)C(=O)O` (library stock concentration (final ~1000-fold dilution): 10 mM)?
A: NF-kB SEAP reporter activity (RAW-Dual [1]; agonist: LPS (TLR4) 0.1 ug/mL): 0.861; NF-kB SEAP reporter activity (RAW-Dual [1]; [4]): 0.525; NF-kB SEAP reporter activity (RAW-Dual [1]; [5]): 0.284; NF-kB SEAP reporter activity (RAW-Dual [1]; [6]): 0.277

Q: How did the “NF-kB SEAP reporter activity” value (RAW-Dual [3]; agonist: LPS (TLR4) 0.1 ug/mL) turn out when `COc1ccc2cc1Oc1ccc(cc1)CC1c3cc(c(OC)cc3CCN1C)Oc1c(O)c(OC)cc3c1C(C2)N(C)CC3` (stereo unspecified) (library stock concentration (final ~1000-fold dilution): 10 mM) was run?
A: 1.81

Q: What about the “NF-kB SEAP reporter activity” value (RAW-Dual [3]; [4]) of the same compound?
A: 0.241

Q: What about the “NF-kB SEAP reporter activity” value (RAW-Dual [3]; [5]) of the same compound?
A: 2.15

Q: What about the “NF-kB SEAP reporter activity” value (RAW-Dual [3]; [6]) of the same compound?
A: 1.31

Q: What does the source list for `COc1ccc2cc1Oc1ccc(cc1)CC1c3cc(c(OC)cc3CCN1C)Oc1c(O)c(OC)cc3c1C(C2)N(C)CC3` (stereo unspecified)?
A: NF-kB SEAP reporter activity (RAW-Dual [2]; [9]): 0.618; NF-kB SEAP reporter activity (RAW-Dual [2]; [10]): 2.39

Q: For `O=C1C(CCC(O)c2ccc(F)cc2)C(c2ccc(O)cc2)N1c1ccc(F)cc1` (stereo unspecified) (library stock concentration (final ~1000-fold dilution): 10 mM), which “NF-kB SEAP reporter activity” value (RAW-Dual [1]; agonist: LPS (TLR4) 0.1 ug/mL) is on record?
A: 1.42

Q: What about the “NF-kB SEAP reporter activity” value (RAW-Dual [1]; [4]) of the same compound?
A: 0.665

Q: And the “NF-kB SEAP reporter activity” value (RAW-Dual [1]; [5])?
A: 0.889

Q: What about the “NF-kB SEAP reporter activity” value (RAW-Dual [1]; [6]) of the same compound?
A: 0.589

Q: What does the source list for `O=C1C(CCC(O)c2ccc(F)cc2)C(c2ccc(O)cc2)N1c1ccc(F)cc1` (stereo unspecified)?
A: NF-kB SEAP reporter activity (RAW-Dual [2]; [7]): 0.952; NF-kB SEAP reporter activity (RAW-Dual [2]; [8]): 1.38

Q: `CC1(C)SC2CC(=O)N2C1C(=O)OCOC(=O)C1N2C(=O)C(NC(=O)C(N)c3ccccc3)C2S(=O)(=O)C1(C)C.Cc1ccc(S(=O)(=O)O)cc1` (stereo unspecified) was tested. Which “NF-kB SEAP reporter activity” value (RAW-Dual [2]; [8]) did it give?
A: 1.02

Q: What does the source list for `CC1(C)SC2CC(=O)N2C1C(=O)OCOC(=O)C1N2C(=O)C(NC(=O)C(N)c3ccccc3)C2S(=O)(=O)C1(C)C.Cc1ccc(S(=O)(=O)O)cc1` (stereo unspecified) (library stock concentration (final ~1000-fold dilution): 10 mM)?
A: NF-kB SEAP reporter activity (RAW-Dual [1]; agonist: LPS (TLR4) 0.1 ug/mL): 1.26; NF-kB SEAP reporter activity (RAW-Dual [1]; [4]): 0.797; NF-kB SEAP reporter activity (RAW-Dual [1]; [5]): 1.02; NF-kB SEAP reporter activity (RAW-Dual [1]; [6]): 0.873

Q: Which results are given for `CN1C(CC(=O)c2ccccc2)CCCC1CC(O)c1ccccc1.Cl` (stereo unspecified)?
A: NF-kB SEAP reporter activity (RAW-Dual [2]; [7]): 0.779; NF-kB SEAP reporter activity (RAW-Dual [2]; [8]): 0.909

Q: With `CN1C(CC(=O)c2ccccc2)CCCC1CC(O)c1ccccc1.Cl` (stereo unspecified) (library stock concentration (final ~1000-fold dilution): 10 mM) as the compound, how does the “NF-kB SEAP reporter activity” value (RAW-Dual [1]; agonist: LPS (TLR4) 0.1 ug/mL) read?
A: 1.18

Q: And the “NF-kB SEAP reporter activity” value (RAW-Dual [1]; [4])?
A: 0.669

Q: What about the “NF-kB SEAP reporter activity” value (RAW-Dual [1]; [5]) of the same compound?
A: 0.9

Q: What about the “NF-kB SEAP reporter activity” value (RAW-Dual [1]; [6]) of the same compound?
A: 1.15

Q: How did the “NF-kB SEAP reporter activity” value (RAW-Dual [1]; agonist: LPS (TLR4) 0.1 ug/mL) turn out when `O=C(O)CN(CC(=O)O)c1ccccc1OCCOc1ccccc1N(CC(=O)O)CC(=O)O` (library stock concentration (final ~1000-fold dilution): 10 mM) was run?
A: 1

Q: And the “NF-kB SEAP reporter activity” value (RAW-Dual [1]; [4])?
A: 0.989

Q: What about the “NF-kB SEAP reporter activity” value (RAW-Dual [1]; [5]) of the same compound?
A: 1.04

Q: What about the “NF-kB SEAP reporter activity” value (RAW-Dual [1]; [6]) of the same compound?
A: 0.872

Q: What does the source list for `O=C(O)CN(CC(=O)O)c1ccccc1OCCOc1ccccc1N(CC(=O)O)CC(=O)O`?
A: NF-kB SEAP reporter activity (RAW-Dual [2]; [7]): 0.994; NF-kB SEAP reporter activity (RAW-Dual [2]; [8]): 1.01
